This is a sample that favours compounds with a hit; in the whole collection about 3% have one here.
p53null 39C tox = p53 null cell cytotoxicity, nonpermissive temperature | 55,000 compounds, 0.97% hits | Potency, µM (top dose mostly 46.1 µM), without a hit: at the top dose activity, negative = cell killing, hits mostly cytotoxic | H1299 p53-null (neo) cells, 39C, ATPlite viability, 24 h | AID 904;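 note: 0% = DMSO only and -100% = full killing by 100 µM tamoxifen; nearly all actives have a fitted effect of over 50% in size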
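Cells seeded at 600/well, 37C overnight. Compound added (up to 46 uM), plates shifted to 39C for 24 hr. ATPlite added, luminescence read after 20 min at room temperature.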
p53null 32C tox = p53 null cell cytotoxicity, permissive temperature | H1299-neo p53 null cells, ATP luminescence, 24 h, 32C | Potency, µM (doses to about 46.1 µM), for inactives: at the top dose activity change, negative = cytotoxicity, actives largely listed as cytotoxic | 55,000 compounds, 0.62% hits;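 note: 0% = DMSO only and -100% = full killing by 100 µM tamoxifen; nearly all actives have a fitted effect of over 55% in size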
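Cells lacking p53 (H1299-neo) are plated at 600 per well and allowed to settle overnight at 37C. Test compounds (up to 46 uM) are added and held 24 hours at 32C, then ATP is quantified by luminescence.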
mTORC1 inh = reduces mTORC1 signaling in Tsc2 and p53 null MEF cells; 44,000 compounds, 0.78% hits; Tsc2-/- p53-/- MEF, phospho-rpS6 immunofluorescence/PI, 24 h; Potency, µM (highest dose often 38.3 µM), for the others: at the top dose activity change, negative = inhibition, usual class: inhibitors;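 note: plate controls were DMSO for no effect and rapamycin for full effect; nearly all actives have a fitted effect of over 50% in size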
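Readout is phospho-S6 Alexa 488 signal normalized to PI per well, reported as % active cells with thresholds set from rapamycin (7.5 nM) and DMSO controls. Cells: Tsc2-/-, p53-/- MEFs, 24 hrs compound at 37 C; PI cell number serves as viability.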
OvCa metastasis = inhibitors of ovarian cancer cell adhesion and invasion in omental model | SKOV3ip1-GFP adhesion/invasion on 3D omental model, fluorescence | Potency, µM (highest dose often 45.8 µM), for inactives: top-dose activity change, negative = inhibition, most hits filed as inhibitors | 46,000 compounds, 0.1% hits;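 note: plate controls were DMSO wells for no effect and tomatine positive control wells for full effect; nearly all actives have a fitted effect of over 65% in size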
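Primary human omental fibroblast/mesothelial 3D culture pre-formed 48 h. SKOV3ip1-GFP cells added with compounds (0.36-46 umol/L), incubated 2 h RT/16 h 37 C, fixed; GFP cells quantified at 488/509 nm.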
S16 F2sN tox = cytotoxicity in S16 Pmp22-F2sN Schwann cells. 43,000 compounds, 0.48% hits. Potency, µM (series often up to 57.5 µM), inactives show at the highest dose activity change, negative = cytotoxicity, usual class: cytotoxic. S16 Pmp22-F2sN Schwann cells viability, CellTiter-Glo, 24 h; note: nearly all actives have a fitted effect of over 65% in size
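Seed 500-1,000 S16 Pmp22-F2sN cells per well in phenol-red-free DMEM with 10% heat-inactivated FBS; pin-add 23 nL compound; incubate 24 h at 37C; add CellTiter-Glo, wait 15 min protected from light; read luminescence.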
PMP22 txn prim = modulators of PMP22 gene transcription in S16 Schwann cells. S16 Pmp22-F2sN Schwann cells (luciferase reporters placed in the Pmp22 gene), FLuc/NLuc coincidence luminescence, 24 h. Potency, µM (highest dose often 57.5 µM), for the others: at the top dose activity change, negative = inhibition, usual class: inhibitors. 43,000 compounds, 2% hits. AID 1508649; active = clear falling dose curves in both reporters; inconclusive = both reporters move, but less clearly or upward; inactive = either reporter flat; the % is the NLuc reporter signal
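Schwann cells carrying the coincidence reporter were exposed to library compounds for 24 h at 37C, then lysed and read for FLuc and, after quenching, NLuc luminescence on a CCD imager.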
Active calls of the source: *; i = inactive; ? = inconclusive; · = no result shown. Unless noted, calls come from the whole dose curve; as a rule, active = well fitted curve in the direction sought with a large enough effect; inconclusive = small, poorly fitted or top-dose-only effect, or another doubt; inactive = no such curve, though single readings can be large; an effect the other way counts as inactive or inconclusive. Unless noted, % is set by controls: 0 for no effect and ±100 for the full control effect; potency is the fitted concentration of half-maximal effect.

SMILES	p53null 39C tox	p53null 32C tox	mTORC1 inh	OvCa metastasis	S16 F2sN tox	PMP22 txn prim
C[N+]1(C)[C@@H]2CC(OC(=O)[C@H](CO)c3ccccc3)C[C@H]1[C@H]1O[C@@H]12 (stereo partly specified)	·	·	·	10%	·	·
COc1ccc(OC)c(NC(=O)CSC2=Nc3ccccc3C3=NC(CCC(=O)NCc4ccccc4)C(=O)N23)c1 (stereo unspecified)	-4%	0%	-1%	25%	?	12µM*
COc1ccc(OCC(=O)Nc2ccc(-c3nc4cc(C)c(C)cc4o3)cc2)cc1	7%	-9%	-1%	-9%	7%	-3%
Nc1ccn([C@@H]2O[C@H](CO)[C@H](O)C2(F)F)c(=O)n1	·	·	·	-25%	·	·
O=C(Nc1nnc(-c2cc(Cl)ccc2Cl)o1)c1ccc2c(c1)OCCO2	-41%	-5%	?	7%	6%	-4%
Fc1ccc(Cc2cn3cc(-c4ccccc4)nc3s2)cc1	2µM*	4.5µM*	2%	i	15%	-21%
Cc1ccc2c(c1)C(=O)C(=O)N2Cc1ccc(OC(C)C)cc1	15%	57%	?	-7%	?	2.3µM*
COc1cc(Nc2nc3ccccc3nc2NS(=O)(=O)c2ccc(NC(=O)c3ccc(C)c(OC)c3)cc2)cc(OC)c1	·	·	·	6%	·	·
Cc1ccc(Cl)cc1NC(=O)CN1C(=O)c2cccc3cccc1c23	-9%	7%	-5%	5%	9%	?
CCn1c(=O)c(C(=O)Nc2ccc(C(C)=O)cc2)nc2ccccc21	10µM*	10µM*	-1%	i	-6%	4%
Cc1nnc(NC(=O)C(=O)c2cc(C)n(-c3ccc(C)c(C)c3)c2C)s1	0%	3%	1%	2%	?	2.9µM*
COc1cc(C(=O)Nc2sc3c(c2C#N)CCCC3)c(Br)c(OC)c1OC	7%	21%	7%	-9%	?	13µM*
Cc1ccc(-n2ncc3c(N4CCCCC4)ncnc32)cc1	6.3µM*	1.6µM*	12%	-12%	5%	3%
COc1cccc(/C=N/Nc2nnc(C)n2N)c1OCc1ccccc1Cl	18µM*	·	·	·	·	·
Cn1cc(-c2ccc3nnc(Sc4ccc5ncccc5c4)n3n2)cn1	·	·	·	-1%	·	·
CN(c1ncccc1CNc1nc(Nc2ccc3c(c2)CC(=O)N3)ncc1C(F)(F)F)S(C)(=O)=O	·	·	·	24%	·	·
Cc1onc(-c2ccccc2)c1C(=O)N[C@@H]1C(=O)N2[C@@H](C(=O)O)C(C)(C)S[C@@H]12	·	·	·	-17%	·	·
Cc1ccc(NC(=O)NCC2CCN(Cc3cccc(Cl)c3)CC2)cc1Cl	?	-6%	10µM*	i	?	?
Cc1ccc(Cl)cc1N1CCN(CCCNc2ncnc3onc(-c4ccc(F)cc4)c23)CC1	-1%	-1%	-1%	-4%	?	18µM*
O=S(=O)(c1cccc(C(F)(F)F)c1)n1c(/C=C/c2ccccc2)nc2ccccc21	?	16µM*	-1%	-16%	?	?
CC(C)C[C@H](NC(=O)c1cc2ccccc2s1)C(=O)N1CCN(C(=O)[C@H](CO)NS(=O)(=O)c2ccc(Cl)cc2Cl)CC1	·	·	·	3%	·	·
Cc1ccc2ncc(C(=O)c3ccc(C)c(C)c3)c(S(=O)(=O)c3ccccc3)c2c1	23%	29%	-6%	4%	?	?
Cc1cc(C)cc(NC(=O)Cn2c(=O)n(CC(=O)NCCc3ccccc3)c(=O)c3ccccc32)c1	?	?	-3%	1%	-4%	?
Cc1cc(C=c2sc3nc4ccccc4n3c2=O)c(C)n1-c1ccccc1	·	·	·	-27%	·	·
CC(=O)Nc1ccc(NC(=O)CCc2c(C)nc3c(c(C)nn3-c3ccc(C)cc3)c2C)cc1	6.3µM*	-1%	-2%	-10%	3%	?
SMILES	p53null 39C tox	p53null 32C tox	mTORC1 inh	OvCa metastasis	S16 F2sN tox	PMP22 txn prim
CN(C)CCCN=c1c2ccccc2n(C)c2[nH]c(=O)n(C)c(=O)c12	·	·	·	48%	·	·
O=C(Nc1ccc(F)cc1)c1csc2c1CCCCC2	?	16µM*	?	16%	-14%	-19%
CC1(C)SCCN(S(=O)(=O)c2ccc(OCC#CCO)cc2)[C@@H]1C(=O)NO	·	·	·	-6%	·	·
CCOc1ccc(C(=O)Nc2onc3c2CCCC3)cc1	4µM*	6.3µM*	2%	1%	-2%	?
COc1ccc(/C=C/C(=O)Nc2ccc3nc(N4CCCCC4)cc(C)c3c2)cc1OC	-3%	-7%	?	?	?	?
Cc1ccc(-n2ncc3c(N(CCO)Cc4ccccc4)ncnc32)cc1	12%	-24%	-16%	9%	?	-5%
Cc1c(-c2cccc3c(CCCOc4cccc5ccccc45)c(C(=O)O)n(Cc4cccnc4)c23)c(COc2ccc(N3CCN([S+](=O)([O-])N(C)C)CC3)cc2)nn1C	·	·	·	0%	·	·
CCOC(=O)c1ccc(Nc2nc(C(=O)OCC)nc3ccccc23)cc1	-6%	-6%	-16%	-1%	23%	?
CCOc1ccccc1CNCc1c(C(=O)O)n(Cc2ccccc2)c2cc(OC)ccc12	?	-11%	-11%	i	0%	5%
CNc1nnc(-c2ccc(N(C)C)cc2)s1	7.9µM*	8.9µM*	·	·	·	·
Cc1ccc(/C=C/c2nc3ccccc3[nH]2)cc1	1.6µM*	0.4µM*	14%	?	16µM*	?
COc1ccc(-n2c(/C=C/c3ccccc3F)nc3cc(OC)c(OC)cc3c2=O)cc1Cl	13%	-4%	5%	5%	10µM*	-29%
CC(Nc1oc(-c2ccc(COc3ccccc3)o2)nc1C#N)c1ccccc1 (stereo unspecified)	?	-9%	15µM*	?	-8%	?
CON=C(C(=O)N[C@@H]1C(=O)N2C(C(=O)O)=C(CSC(=O)c3ccco3)CS[C@H]12)c1csc(N)n1	·	·	·	19%	·	·
Cc1nn(-c2ccccc2)c2c1N(CCCC(=O)NCc1ccc(OC(C)C)cc1)C(=O)CS2	-13%	-7%	0%	?	10µM*	?
COc1ccc(CCN2CCC(CNC(=O)c3cnn(-c4ccccc4)c3C3CCN(C(=O)OC(C)(C)C)CC3)CC2)cc1	-10%	16%	7%	?	?	?
Cc1ccc(NC(=O)c2c(NC(=O)C(F)(F)F)sc3c2CCCCC3)cc1	?	?	11%	i	?	10µM*
